B1: chr21:44329077:44329078:+_ENSG00000160194_ENST00000354250|hu_hu|motif|central (ssRNA)
RNA: GGGAGUUCUACAGUCCGACGAUCCUCCCGGCCUGAGGAGGGCUGAGGCAUCCUGAAUUUUGAGAGUUCGAGGUUGAGGUCGGAGAAGGUGUACGUGCUGUAGUCAUGAUGCUGCAGGUUCUUGUAGGUAGUGUUGUCAAACGGCAACAGAGGAUUGAGCAUCA
B2: chr11:93905761:93905762:+_ENSMUSG00000020859_ENSMUST00000103168|mus_mus|FALSE|FALSE (ssRNA)
RNA: GGGAGUUCUACAGUCCGACGAUCCGCUGGCACCCCGGUAGAAAUAGAAAAGUGCACAAGCAGCAAAACAGAGAGAGAUACUAAGAUCGCAGAAUUAAUGACCACCGCCCCGCCAACAAAGCCAAACACAAACAGCAGCAUGCACAACAGAGGAUUGAGCAUCA
B3: chr8:117868997:117868998:-_ENSG00000164754_ENST00000297338|hu_hu|motif|central (ssRNA)
RNA: GGGAGUUCUACAGUCCGACGAUCCACCCCUGCCUCAGAGAGGGCAGGGGGAUCAUCAAAGAUACCGCCAUCAUUAUUACGGAUAAGUUUGUCAUCUAAUAUUCCACCAUCAUUUCCUUCUCCAAAAUUAUCAUCCUUAUAUUGCAACAGAGGAUUGAGCAUCA
B4: chr5:116097646:116097647:+_ENSMUSG00000029518_ENSMUST00000031492|mus_mus|FALSE|FALSE (ssRNA)
RNA: GGGAGUUCUACAGUCCGACGAUCUAAAAAGCAUAAUUAGAAACUUUCAAUACAGAAAUAGUCCUAGCAAACCAUUUAAAAGUUGGUUGUUUGACAGGAGUUUCACAUCGGGCCCACCAGGGUACCAGUGUAGCCCUGAUUCUCCAACAGAGGAUUGAGCAUCA
B5: chr8:13019134:13019135:+_ENSMUSG00000031442_ENSMUST00000123811|mus_mus|motif|central (ssRNA)
RNA: GGGAGUUCUACAGUCCGACGAUCUGGCUGACAGGGGCCUCCUGUUUCCAGAGAUCUCGGAGCACCAUCCCCUCCCAAACGGAGCAAGCCCAAGCAAAAAUAAAAAUUAAAAAUAAAAAAAAACCAAAAAACUUAGAGAUUUGCCAACAGAGGAUUGAGCAUCA
B6: chr17:62500844:62500845:-_ENSG00000108654_ENST00000583239|hu_mus|motif|central (ssRNA)
RNA: GGGAGUUCUACAGUCCGACGAUCUUGAUAAAAAUUCUUCUCAAAUUUGGGCAGCUCAUCAAGAUUCCACUUCUUUUUAACGGGUUUCUCCCCAGGAUUUCCAAACUUCUUUCCAGAGAGGGGUCCUGUUCUACUCCCUCCAAACAACAGAGGAUUGAGCAUCA
B7: chr2:115689366:115689367:-_ENSMUSG00000027210_ENSMUST00000074285|mus_mus|FALSE|FALSE (ssRNA)
RNA: GGGAGUUCUACAGUCCGACGAUCUCUUUGAAGAACAGUCCCCCAAAAUCAUAAUAAGAAUUGGCUUAUGAAGCACAAACUAUAAAGAUCUGUUUGAAACUAAAGGACACAUGGACGGGGGGAACAAAGGCCGGGCAUGAAAACCAACAGAGGAUUGAGCAUCA
B8: chr1:225611761:225611762:-_ENSG00000143815_ENST00000272163|hu_mus|hu_hu_hu_mus_True|18_78 (ssRNA)
RNA: GGGAGUUCUACAGUCCGACGAUCCCAGGCCAUCGGCCUCUGACCACUUCACCCUCAGCAAAUUUCCUACUUGGCAUUUUCUAAAAUUAGUCUGGCCGCGCUCCGGCGGGAACUCCAGACGGCUCCCGACAGUCACCAGCAGCCCAACAGAGGAUUGAGCAUCA
B9: chr8:13019134:13019135:+_ENSMUSG00000031442_ENSMUST00000123811|mus_mus|FALSE|FALSE (ssRNA)
RNA: B5 RNA with G80U, G81A
B10: chr8:86519384:86519385:+_ENSMUSG00000005469_ENSMUST00000005606|mus_mus|FALSE|FALSE (ssRNA)
RNA: GGGAGUUCUACAGUCCGACGAUCUAAAUUAGAUGCAUGGAACUCUAGGGCCCUCUGGCUGUUCGAUCCAACCCUCCCACCCCCAACCGGAAAAAAAAUAGAAAGAAAAAGAAAAAAUGAAAGAGAACCCAAGGGGCACAAGCACAACAGAGGAUUGAGCAUCA

Numbering of substitutions follows the chain as printed. Over roughly 24,000 sequences, “enrichment r” has its median near 0.99; the highest 2% begin near 3.7. For the sample, the highest values were picked, then their nearest neighbours and some sequences at random.

For this assay, the target named is T1, UNK ZnF1-3 (human, UniProt Q9C0B0 31-174).
T1 sequence: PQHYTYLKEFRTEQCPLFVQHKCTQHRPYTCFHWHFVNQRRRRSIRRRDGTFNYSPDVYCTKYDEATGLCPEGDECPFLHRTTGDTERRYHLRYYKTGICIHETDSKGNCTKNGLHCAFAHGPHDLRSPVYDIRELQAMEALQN
Put plainly: nsRBNS (natural sequence RNA bind-n-seq); RBNS binding buffer (assumed for nsRBNS): 25 mM Tris pH 7.5, 150 mM KCl, 3 mM MgCl2, 0.01% Triton X-100, 500 ug/ml BSA, 20 U/ml SUPERase-In, 4 C; UNK is unkempt and MSI1 is Musashi-1; names of the RNAs are library labels; protein concentration not given here; high values mean tight binding.
B1 yielded a binding signal of 1.5 enrichment R.

Turning to B2, the binding signal stood at 2.57 enrichment R.

On to B3, for which the binding signal amounted to 1.12 enrichment R.

In turn, B4 displayed a binding signal of 0.472 enrichment R.

Take B5: the binding signal was determined as 14.4 enrichment R.

Turning to B6, the binding signal amounted to 1.28 enrichment R.

B7 displayed a binding signal of 2.13 enrichment R.

The molecule B8 displayed a binding signal of 1.27 enrichment R.

B9 had a binding signal of 21.6 enrichment R.

As for B10, the binding signal was 6.04 enrichment R.

For the origin of these results see publication PMC12136788.
